Source: PubChem
A selection: hits, their analogues and other compounds. The true share with any hit is near 5.8%.
KB-3-1 cytotox – KB-3-1 parental cell cytotoxicity; 1.4% of 400,000 active; AID 1347075; Potency, µM (series often up to 46.1 µM), actives largely listed as cytotoxic; KB-3-1 viability, CellTiter-Glo ATP luminescence, 72 h; note: % is set by controls: 0 for no effect and ±100 for the full control effect; nearly all actives have a fitted effect of over 60% in size
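Cytotoxicity measured as CellTiter-Glo luminescence after 72 h at 37 C. Compound titrations were pinned onto drug-naive KB-3-1 parental adenocarcinoma cells grown in DMEM with 10% FBS, and normalized data fitted to concentration-response curves.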
PINK1 modulator – PINK1 expression modulation; Potency, µM (top dose mostly 76.6 µM), inactives show top-dose activation (PINK1 increase), most hits filed as activators; 0.2% of 410,000 active; PINK1 immunofluorescence, high-content cytometry, 24 h; active = well fitted activation curve with a large enough effect; inconclusive = small, poorly fitted or top-dose-only effect; cell line not stated here; note: % of control where 0% means no effect; nearly all actives have a fitted effect of over 65% in size
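A stable cell line was treated with compounds at 5 concentrations for 24 hours, with CCCP as control. PINK1 levels and mitochondrial localization were measured by immunofluorescence with mitochondrial, cell and nuclear markers after fixation, read by laser-scanning cytometry.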
SW480 rereplic – inducers of DNA re-replication in SW480 colon cancer cells. SW480 DNA re-replication, Hoechst DNA content imaging, 48 h. Potency, µM (highest dose often 46.1 µM), inactives show top-dose re-replication activation, hits mostly activators. 1.8% of 340,000 active; note: % of control where 0% means no effect; nearly all actives have a fitted effect of over 55% in size
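Image-based DNA-content assay: after two days of treatment, nuclei were labelled with the DNA dye Hoechst and imaged, and hits were compounds raising the count of nuclei showing high fluorescence intensity.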
12-LOX inh – blocks human arachidonate 12S-lipoxygenase; AID 1671190; Potency, µM (titrated, usually from 108 µM), inactives show top-dose activity change, negative = inhibition, most hits filed as inhibitors; 1.1% of 580,000 active; P18054; purified 12hLO, xylenol orange hydroperoxide absorbance; note: % is set by controls: 0 for no effect and ±100 for the full control effect
Target sequence (P18054 whole entry, looked up): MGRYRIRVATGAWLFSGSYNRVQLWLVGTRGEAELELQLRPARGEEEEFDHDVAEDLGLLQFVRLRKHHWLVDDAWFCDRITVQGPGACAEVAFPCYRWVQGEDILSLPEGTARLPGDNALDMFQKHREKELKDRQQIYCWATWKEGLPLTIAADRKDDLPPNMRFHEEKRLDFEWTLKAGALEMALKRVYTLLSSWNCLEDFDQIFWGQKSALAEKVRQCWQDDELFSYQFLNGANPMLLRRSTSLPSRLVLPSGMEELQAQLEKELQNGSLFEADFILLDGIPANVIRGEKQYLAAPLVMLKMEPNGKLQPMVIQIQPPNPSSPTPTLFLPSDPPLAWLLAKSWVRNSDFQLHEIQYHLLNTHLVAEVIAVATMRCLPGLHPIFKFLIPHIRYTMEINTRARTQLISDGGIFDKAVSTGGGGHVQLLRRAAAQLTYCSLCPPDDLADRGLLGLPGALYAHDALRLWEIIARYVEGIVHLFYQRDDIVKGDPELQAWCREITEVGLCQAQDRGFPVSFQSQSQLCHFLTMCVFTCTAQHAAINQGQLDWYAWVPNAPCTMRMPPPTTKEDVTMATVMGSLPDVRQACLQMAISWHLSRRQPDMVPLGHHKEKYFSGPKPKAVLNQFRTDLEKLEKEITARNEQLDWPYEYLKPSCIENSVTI
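Hydroperoxide product was detected by ferrous iron/xylenol orange as the 573 to 405 nm absorbance ratio. Arachidonic acid at 40 uM (final) was turned over for 30 min at room temperature by 150 nM human 12hLO, pH 7.0 Hepes buffer, after 15 min compound preincubation.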
KB-V1 cytotox – kills drug-selected multidrug resistant KB-V1 cells; KB-V1 MDR cells viability, CellTiter-Glo, 72 h; Potency, µM (highest dose often 46.1 µM), actives largely listed as cytotoxic; 3.4% of 400,000 active; AID 1347076; note: % is set by controls: 0 for no effect and ±100 for the full control effect; nearly all actives have a fitted effect of over 60% in size
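KB-V1 cells (P-gp-expressing MDR subline of KB-3-1) in phenol-red-free DMEM with 10% FBS were exposed to library compounds over a concentration series for 72 h at 37 degrees C. Viability read by CellTiter-Glo luminescence; concentration-effect curves fitted after normalization.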
MCF10A rerep – induces DNA re-replication in MCF 10a normal breast cells; Potency, µM (top dose mostly 46.1 µM), without a hit: at the highest dose activity, positive = re-replication, actives largely listed as activators; MCF 10A DNA re-replication, Hoechst nuclear intensity, 48 h; 2.9% of 350,000 active; note: % of control where 0% means no effect; nearly all actives have a fitted effect of over 50% in size
* = called active by the depositor; i = inactive; u = inconclusive; x = no result shown; ! = not confirmed by another sample; [ ] = another dose, or the depositor's remark. Unless noted, calls come from the whole dose curve; as a rule, active = well fitted curve in the direction sought with a large enough effect; inconclusive = small, poorly fitted or top-dose-only effect, or another doubt; inactive = no such curve, though single readings can be large; an effect the other way counts as inactive or inconclusive. Potency is the fitted concentration of half-maximal effect.

SMILES | KB-3-1 cytotox | PINK1 modulator | SW480 rereplic | 12-LOX inh | KB-V1 cytotox | MCF10A rerep
CC1(C)CC2(C)OC(=N)C1(C#N)C2(C#N)C#N (stereo unspecified) | i | -0.4% | 4.6% | 2.7% | i | 23.1µM*
CCc1nn(C(C)C(=O)N2CCN(Cc3ccccc3)CC2)c(=O)c2cc3occc3n12 (stereo unspecified) | i | -2.7% | 0.7% | -18.9% | i | -4.3%
COc1cc(OC)c(OC)cc1CNC(=O)c1cc(Br)ccc1O | x | x | x | -51.0% | x | x
CCSc1nc2n(n1)C(c1cccc(F)c1)C1=C(CCCC1=O)N2 (stereo unspecified) | i | 1.1%[38.3 µM] | -5.9% | -21.3% | 13µM* | -1.2%
Cc1ccc(-n2nc3c(c2NC(=O)c2c(-c4ccccc4Cl)noc2C)CS(=O)(=O)C3)c(C)c1 | i | 4.6% | 0.1% | -1.1% | 11.6µM* | -0.2%
COc1ccc(C(=O)N=C2CCC(C#N)=C3c4cc(OC)c(OC)cc4CCN23)cc1 | u | -0.6% | 6.0% | -10.9% | 11.6µM* | u
COCCCNc1oc(-c2cccc3ccccc23)nc1C#N | x | x | x | -25.2% | x | x
CC(=O)c1c(C(C)=O)c(C)n(-c2cccc([N+](=O)[O-])c2)c1C | i | 1.6% | -1.6% | 0.6% | i | 4.3%
CC(C)(C)NC(=O)CSc1nc2ccc(Nc3nc(N4CCOCC4)nc(N4CCOCC4)n3)cc2s1 | i | -0.5% | 8.6% | 1.7% | u | u
O=C(NC1CCCCC1)N1CCC2(CC1)Nc1ccccc1-n1cccc12 | x | x | x | -1.6% | x | x
Cc1cccc(C)c1NC(=O)CN(C)CC(=O)Nc1ccc(F)c(Cl)c1 | i | -0.4% | -1.6% | 2.2% | 14.6µM* | -1.0%
Cc1ccccc1-n1nc2c(c1NC(=O)c1c(-c3ccccc3Cl)noc1C)CS(=O)(=O)C2 | i | 0.1% | -1.4% | -0.3% | 8.2µM* | 1.8%
CCCc1noc(-c2ccn3c(CNC(=O)c4c(F)cccc4F)nnc3c2)n1 | x | x | x | 64.8% | x | x
O=C(N/N=C/c1cn(-c2ccccc2)nc1-c1cccnc1)c1cccnc1 | i | 1.9% | 0.9% | 4.2% | i | -7.8%
CCCCCCCCCCCCCc1ccccc1 | x | x | x | 28.4%[176 µM] | x | x
CCOC(=O)[C@H]1[C@H]2COc3ccc(Cl)cc3[C@@H]2N2C(=O)c3cc(F)c(F)cc3NC(=O)[C@@]12C | 23.1µM* | 0.9% | 6.6% | -2.0% | u | -4.9%
CC(C)(C)NC(=O)COc1ncnc2ccccc12 | x | x | x | -4.7% | x | x
CCN(CC)c1ccc(/C=N/NC(=O)c2cccc(S(=O)(=O)Nc3ccccc3OC)c2)cc1 | i | 0.6% | 2.1% | 7.9% | i | 16.4µM*
COc1ccccc1-n1ccn2c(SCC(=O)N3CCN(c4ccccc4F)CC3)nnc2c1=O | x | x | x | -4.7% | x | x
COc1cc(C(=O)NCCOc2cc(C)cc(C)c2)c(Br)c(OC)c1OC | i | 8.2% | u | 0.5% | 10.3µM* | u
O=C(O)c1ccc(N(Cc2ccccc2)S(=O)(=O)c2ccccc2)cc1 | i | 0.8% | -8.7% | 3.9% | i | -1.6%
CC(NC(=O)c1ccc([N+](=O)[O-])o1)C1CC2CCC1C2 (stereo unspecified) | u | -4.1% | 10.3µM* | x | u | 11.6µM*
CCc1ccc(CN(C)C(=O)CN2CCN(c3ccc([N+](=O)[O-])c4cnccc34)CC2)cc1 | x | x | x | -27.9% | x | x
O=C(CCN1C(=O)c2cccc3cccc(c23)C1=O)NC1CCS(=O)(=O)C1 (stereo unspecified) | i | -1.7% | -18.4% | -22.4% | i | -1.8%
Cc1ccc2sc3ccc(NC(=O)c4ccccc4Cl)cc3c(=O)c2c1 | u | 5.9%[38.3 µM] | 13µM* | -12.7% | u | u
SMILES | KB-3-1 cytotox | PINK1 modulator | SW480 rereplic | 12-LOX inh | KB-V1 cytotox | MCF10A rerep
COc1ccc(-c2nc(P(=O)(OC)OC)c(NCc3cccnc3)o2)cc1 | x | x | x | -25.0% | x | x
Cn1c(SCC(=O)Nc2nc(C(C)(C)C)cs2)nnc1C1CC1 | i | 5.8% | -30.9% | 0.2% | i | 6.51µM*
CCc1nnc(NC(=O)c2ccc(C)o2)s1 | i | 0.1% | 3.6% | 0.0% | i | 11.2%
COc1cc(OC)cc(-c2c(-c3cccs3)c3cc(-c4cnc(N)nc4)ccc3n2C)c1 | u | 1.0% | u | u | u | 23.1µM*
O=C(CSc1nc(-c2cccs2)cc(C(F)(F)F)n1)Nc1cc(OCC(F)(F)C(F)F)cc([N+](=O)[O-])c1 | u | 1.2% | u | -1.2% | 16.4µM* | u
O=C(N/N=C/c1c[nH]c2ccccc12)c1ccc2c(c1)OCCO2 | i | 3.1% | u | 238.4% | u | 16.4µM*
O=C1C(Cl)=C(Nc2ccc3cn[nH]c3c2)C(=O)c2ccccc21 | u | -3.8% | 2.31µM* | u | u | 0.581µM*
Cn1cc(CN2CCN(c3ncccn3)CC2)c(-c2cccc(Cl)c2)n1 | i | 0.0% | 6.1% | 1.3% | u | 20.6µM*
CC(=O)c1c(C)oc2ccc(N(C(C)=O)S(=O)(=O)c3ccc(Br)cc3)cc12 | i | 4.6% | -5.0% | 9.2% | u | u
CC(C)c1ccc2oc(-c3ccc(N)cc3)nc2c1 | u | 4.8%[38.3 µM] | 12.3% | u | 20.6µM* | 10.5%
O=C(CC1C(=O)Nc2nc(SCc3ccccc3)nn21)Nc1cccc(C(F)(F)F)c1 (stereo unspecified) | x | x | x | 2.7% | x | x
CCOC(=O)Cn1c(=O)c2c(nc(N3CCOCC3)n2C)n(C)c1=O | i | 4.4%[38.3 µM] | -1.1% | 8.2% | i | -2.3%
O=C(CN(C1CCCCC1)S(=O)(=O)c1ccc(F)cc1)NCc1ccncc1 | i | -0.1% | -3.7% | 332.9% | 8.2µM* | -10.5%
CCOc1ccc(S(=O)(=O)N(C(C)=O)c2ccc3oc(C)c(C(=O)OC)c3c2)cc1 | x | 1.6% | x | -22.7% | x | x
COc1ccc(-c2nc(-c3ccncc3)no2)cc1OC | i | x | -17.3% | 0.0% | i | 1.0%
